Shown are actives, neighbours in structure and some others; about 1.8% of the full set was active somewhere.
RGS4 inh – blocks human RGS4-accelerated GTP hydrolysis. Transcreener GDP fluorescence polarization, RGS4-accelerated GTP hydrolysis. Potency, µM (top dose mostly 114 µM), for inactives: top-dose activity change, negative = inhibition, actives largely listed as inhibitors. AID 504845. hit rate 0.039% among 390,000; note: % is set by controls: 0 for no effect and ±100 for the full control effect; nearly all actives have a fitted effect of over 75% in size
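MLSMR compounds (23 nl, pin-transferred) preincubated 10 min at room temperature with a 500nM (2x) first reagent, then RGS4 at 900nM (2x) plus Transcreener GDP mix added; fluorescence polarization (620/688 nm) read before and after 90 min at 30 °C.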
HEK293 tox – cytotoxicity in counter-screen for GLP-1R inverse agonists | hit rate 0.13% among 410,000 | HEK293 cAMP-luciferase reporter cells, luminescence, 24 h | Potency, µM (series often up to 38.3 µM), for the others: top-dose activity change, negative = inhibition, most hits filed as inhibitors;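 note: loss of luciferase light is scored as toxicity; % is set by controls: 0 for no effect and ±100 for the full control effect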
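MLSMR compounds, 24 hr on cells at 37 deg C/5% CO2; luminescence after luciferase reagent (12 min RT). Inhibition counted as the undesired cytotoxic outcome.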
GLP-1R agonist – GLP-1 receptor (human) agonism. P43220. HEK293 GLP-1R CRE-luciferase, luminescence, 4-6 h; cells express a hypersensitive GLP-1R form. Potency, µM (top dose mostly 45.6 µM), for inactives: at the top dose activation, usual class: activators. hit rate 0.007% among 380,000. AID 624172; note: % of control where 0% means no effect
KAT2A inh – inhibitors of human GCN5L2 histone acetyltransferase | Q92830 | GCN5L2 HAT assay, ThioGlo1 CoA-SH fluorescence | Potency, µM (titrated, usually from 58.9 µM), for inactives: at the highest dose activity change, negative = inhibition, usual class: inhibitors | hit rate 0.21% among 390,000; note: % is set by controls: 0 for no effect and ±100 for the full control effect
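Preincubate 20nM GCN5L2 with compound 15 min, RT → add 50uM ThioGlo1 + 75uM H3(1-25) + 70uM acetyl-CoA → read fluorescence 0 and 20 min. Primary qHTS; fluorescent artifacts likely.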
PTHR1 ag – agonists of human PTHR1 parathyroid hormone receptor; Q03431; HEK293 GP2 PTHR1 cells, GloSensor cAMP luminescence, 1 h; Potency, µM (top dose mostly 115 µM), for the others: top-dose activation, usual class: activators; hit rate 0.075% among 410,000; AID 743266; note: nearly all actives have a fitted effect of over 55% in size
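HEK-293-derived GP2 cells expressing PTHR1 and a GloSensor cAMP reporter, 3,000/well, plated overnight, given luciferin plus IBMX (each 0.5 mM as added) for 1 h at 37 °C, then compound for 1 h at 37 °C. Luminescence was read after 15 min at room temperature.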
GLP-1R inv ag – inverse agonists of human GLP-1 receptor. HEK293 GLP-1R CRE-luciferase, luminescence, 24 h; GLP-1R form is constitutively active. hit rate 1.6% among 410,000. Potency, µM (doses to about 38.3 µM), inactives show at the top dose activity change, negative = inhibition, hits mostly inhibitors. P43220; note: % is set by controls: 0 for no effect and ±100 for the full control effect; nearly all actives have a fitted effect of over 55% in size
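Using stably transfected HEK293 (constitutively active GLP-1R, cAMP-luciferase reporter), compounds were incubated 24 hr and luciferase measured by luminescence.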
The depositor's hits bear a star; i = inactive; ? = inconclusive; nt = no result shown; [ ] = dose if it differs, or a comment. Calls come from the whole dose curve; as a rule, active = well fitted curve in the direction sought with a large enough effect; inconclusive = small, poorly fitted or top-dose-only effect, or another doubt; inactive = no such curve, though single readings can be large; an effect the other way counts as inactive or inconclusive. Potency is the fitted concentration of half-maximal effect.

SMILES	RGS4 inh	HEK293 tox	GLP-1R agonist	KAT2A inh	PTHR1 ag	GLP-1R inv ag
CCOC(=O)c1cc(-c2ccccc2)n(CCC(=O)Nc2ccc(OC)c(Cl)c2)c1C	-9%	-15%	nt	-9%	-42%	?
CCc1ccc(-n2nc(C)c3c(C(=O)Nc4cc(OC)cc(OC)c4)cc(C)nc32)cc1	5%	0%	nt	-5%	-33%	5µM*
COc1ccc2nc3c(cc2c1)c(NC(=O)c1cccs1)nn3CC(C)C	30%	156%	-22%	-10%	-14%	8.9µM*
Cc1cc(C(=O)CSc2cccc[n+]2[O-])c(C)n1-c1ccc(Br)cc1	nt	nt	nt	-2%	nt	nt
Cc1cncn1CCc1nc2c3ccccc3nc(SCC(=O)Nc3cccc(Cl)c3)n2n1	-31%	?	-24%	-6%	-2%	?
C=CCNC(=S)N1CC2(C)CN(C(=S)NCC=C)CC(C)(C1)C2=O	-15%	1%	4%	28µM*	i	3%
Fc1ccc(-[n+]2nc(Nc3ccccc3)sc2-c2c(Cl)cccc2Cl)cc1	-17%	?	-3%	-9%	-38%	?
Cc1ccc(S(=O)(=O)c2c(Nc3ccc(C)c(C)c3)sc(C(=O)c3ccc4c(c3)OCO4)c2N)cc1	13%	-7%	nt	-11%	i	?
COc1ccc(-c2cc3ccc(O)c(CN4CCCC4)c3oc2=O)cc1OC	-21%	i	nt	14µM*	i	29%
CCOc1ccc(-n2nc(CO)c(C(=O)NCc3cccc(OC)c3)n2)cc1	-2%	-1%	nt	-7%	-22%	-18%
CCOC(=O)c1c(C)oc2nc(C)nc(NCCc3ccc(SC)cc3)c12	-17%	0%	nt	-4%	-22%	5%
COc1ccc(CC(N)c2csc(NC(=O)Nc3ccccc3-c3ccccc3)n2)cc1 (stereo not given)	nt	-4%	-9%	nt	i	?
O=c1c2sc3ccccc3c2n(Cc2ccccc2F)c(=O)n1Cc1ccccc1	-32%	0%	0%	-4%	-6%	-1%
Cc1cc(NC(=O)CSc2nc3c(sc4ccccc43)c(=O)n2CCCN2CCOCC2)n[nH]1	11%	5µM*	19%	-2%	i	0%
COCCCNC(=O)C1CCN(c2cc(C)nc3c(-c4ccc(OC)c(OC)c4)c(C)nn23)CC1	-16%	-5%	1%	-9%	-23%	3%
Cc1ccc(NC(=O)C2(c3ccccc3)CCCC2)nc1	-30%	-8%	0%	nt	i	3.5µM*
O=C1CN(C(=O)c2ccc(Br)o2)C(c2ccccc2)c2cc(F)ccc2N1 (stereo not given)	-14%	-27%	6%	-10%	i	7.9µM*
CC(C)=CCC[C@H](C)C[C@@H]1Cc2[nH][nH]c(=O)c2[C@@H](c2ccc(F)cc2)O1	nt	-16%	6%	nt	i	5.6µM*
O=C(c1ccc(OC2CCN(CCc3ccccc3)CC2)cc1)N1CCCCC1CCCO (stereo not given)	11%	-10%	-5%	2%	i	11µM*
O=C(NNc1cc(Cl)cc(Cl)c1)C1CCC1	-17%	-19%	9%	-1%	-7%	5.6µM*
CC1CCCCN1C(=S)NC(=O)c1ccccc1 (stereo not given)	-41%	11µM*	4%	-7%	5%	?
CC(C)C[C@H](NC(=O)CNC(=O)[C@H](CCC(N)=O)NC(=O)[C@H](CC(C)C)NC(=O)[C@H](CC(C)C)NC(=O)[C@H](CCCNC(=N)N)NC(=O)[C@H](CCC(N)=O)NC(=O)[C@H](CC(C)C)NC(=O)[C@H](CCCNC(=N)N)NC(=O)[C@H](C)NC(=O)CNC(=O)[C@H](CCC(=O)O)NC(=O)[C@H](CCCNC(=N)N)NC(=O)[C@H](CC(C)C)NC(=O)[C@H](CCCNC(=N)N)NC(=O)[C@H](CO)NC(=O)[C@H](CC(C)C)NC(=O)[C@H](CCC(=O)O)NC(=O)[C@H](CO)NC(=O)[C@@H](NC(=O)[C@H](Cc1ccccc1)NC(=O)[C@@H](NC(=O)CNC(=O)[C@H](CC(=O)O)NC(=O)[C@H](CO)NC(=O)[C@@H](N)Cc1cnc[nH]1)[C@@H](C)O)[C@@H](C)O)C(=O)N[C@H](C(N)=O)C(C)C	nt	nt	nt	50%	nt	nt
O=S(=O)(Nc1ccc(Cc2ccncc2)cc1)c1ccc(Cl)c(Cl)c1	2%	10µM*	1%	-26%	-23%[57.5 µM]	-1%
NC(=O)NS(=O)(=O)c1ccc(N)cc1	nt	nt	10%	0%	nt	nt
CCOc1ccccc1C(=O)N1CCN(c2cccc(Cl)c2)CC1	1%	-39%	13%	-1%	i	0%
SMILES	RGS4 inh	HEK293 tox	GLP-1R agonist	KAT2A inh	PTHR1 ag	GLP-1R inv ag
COC(=O)c1ccc(CCc2cc(O)ccc2O)cc1	?	10µM*	-2%	nt	-33%	?
Cc1ccc(S(=O)(=O)Nc2ccc3c(c2)c(C(=O)OC(C)C)c(C)n3S(=O)(=O)c2ccc(C)cc2)cc1	-11%	-4%	nt	-28%	i	?
COC(=O)c1[nH]c2cc(C)ccc2c1NC(=O)CN1CCN(c2ccccc2OC)CC1	-15%	-18%	-2%	-2%	-18%[57.5 µM]	3.2µM*
O=C(NCCc1ccccc1)c1coc(=O)c(Br)c1	6%	5µM*	-2%	-11%	-82%	?
Cc1c(CN2CCC(C(=O)Nc3ccc(Oc4ccccc4)nc3)CC2)cnn1C	0%	10%	5%	-18%	i	-5%
CC(C)CC(=O)N1CC=CC[C@@H](c2ccc(Cl)cc2)N(Cc2ccc(Cl)cc2)C(=O)[C@@H]1Cc1ccccc1	-9%	-1%	-3%	nt	i	?
CN(C)CCNC(=O)c1ccc2c(c1)N(Cc1ccc(F)cc1)CCS2	-5%	1%	-3%	-18%	-14%	3.2µM*
CCOC(=O)c1ccccc1NC1c2ccccc2C(=O)N1c1cc(C)ccn1 (stereo not given)	7%	15%	3%	-9%	i	13µM*
O=C(Cc1cccc(NC(=O)C2CCCN(C(=O)C3CCC3)C2)c1)Nc1cccc(C(=O)N2CCCC2)c1 (stereo not given)	-1%	?	-1%	-7%	-21%	25%
CCCCCC1Nc2cc(C(F)(F)F)c(S(N)(=O)=O)cc2S(=O)(=O)N1 (stereo not given)	nt	nt	3%	nt	nt	nt
CCn1c(C(=O)NCc2ccc(OC(C)C)cc2)cc2oc3ccccc3c21	-8%	1%	nt	-5%	i	?
CCC1CN(C(=O)Nc2cccc3c2CCCC3)c2cc(C)ccc2O1 (stereo not given)	12%	21%	nt	-1%	-3%	?
O=C(OCc1ccccc1)c1ccc(NCc2cc(O)ccc2O)cc1	-23%	5µM*	-5%	nt	-34%	7.1µM*
Cc1ccccc1C(=O)OCC(=O)Nc1cccc(S(=O)(=O)N2CCCCC2)c1	nt	-11%	6%	nt	-52%	?
Cn1cc(S(=O)(=O)N2CCCCCC2)cc1C(=O)N1CCN(c2ccccc2F)CC1	1%	2%	0%	3%	i	8%
Cc1ccc(C)c(C(=O)COC(=O)c2n[nH]c3ccccc23)c1	1%	-2%	13%	-16%	-39%	10µM*
CCOC(=O)c1c(NC(NC(=O)C(C)C)C(Cl)(Cl)Cl)sc2c1CCC2 (stereo not given)	-50%	-3%	-4%	-10%	i	5.6µM*
